Assay outcomes as filed in PubChem.
BAZ2B block = BAZ2B (human) inhibition. Potency, µM (series often up to 114 µM), for the others: top-dose activity change, negative = inhibition, usual class: inhibitors. 4.4% of 360,000 active. AlphaScreen BAZ2B-H3K14Ac peptide displacement; note: % is set by controls: 0 for no effect and ±100 for the full control effect; nearly all actives have a fitted effect of over 60% in size
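Protein-peptide AlphaScreen: BAZ2B 50 nM, b-H3K14Ac 50 nM, 1x PBS pH 7.4 + 0.01% Tween-20. Preincubation 30 min RT; cpd 30 min RT (top 110 uM); beads 20 min RT, light-protected.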
L3MBTL1 inh = L3MBTL1 (human) inhibition; Q9Y468; AlphaScreen L3MBTL1–H3K9me1 peptide binding; Potency, µM (top dose mostly 57.1 µM), without a hit: top-dose activity, negative = inhibition, usual class: inhibitors; 0.66% of 230,000 active; AID 485360; note: % is set by controls: 0 for no effect and ±100 for the full control effect; nearly all actives have a fitted effect of over 60% in size
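AlphaScreen assay: L3MBTL1 (50 nM final) was preincubated 30 min at room temperature with biotinylated H3(1-15)K9me1 peptide (75 nM final), then 30 min with library compounds; streptavidin donor and nickel chelate acceptor beads (10 ug/mL final) added, 30 min dark.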
JMJD2A Tudor = inhibitors of human JMJD2A Tudor domain | O75164 | 4.4% of 390,000 active | AlphaScreen JMJD2A-Tudor / H3K4me3 peptide binding | AID 504339 | Potency, µM (titrated, usually from 114 µM), for inactives: at the top dose activity change, negative = inhibition, actives largely listed as inhibitors; note: % is set by controls: 0 for no effect and ±100 for the full control effect; nearly all actives have a fitted effect of over 50% in size
G9a inh = inhibitors of human histone lysine methyltransferase G9a; AID 504332; Q96KQ7; 8.8% of 350,000 active; G9a H3K9 monomethylation, AlphaScreen, 2 h; Potency, µM (series often up to 102 µM), for inactives: top-dose activity, negative = inhibition, usual class: inhibitors; note: % is set by controls: 0 for no effect and ±100 for the full control effect; nearly all actives have a fitted effect of over 75% in size
Target sequence (Q96KQ7 913-1193 limits assumed): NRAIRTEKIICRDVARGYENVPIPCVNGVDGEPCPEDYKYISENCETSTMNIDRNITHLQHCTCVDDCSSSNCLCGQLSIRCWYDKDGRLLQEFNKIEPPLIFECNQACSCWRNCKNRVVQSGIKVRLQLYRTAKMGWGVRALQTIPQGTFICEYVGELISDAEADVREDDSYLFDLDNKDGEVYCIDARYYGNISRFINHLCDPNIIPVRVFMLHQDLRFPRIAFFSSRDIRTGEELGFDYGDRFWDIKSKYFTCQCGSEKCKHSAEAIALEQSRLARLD
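AlphaScreen detection with an anti-monomethyl H3K9 antibody quantified product after a 2 h room-temperature reaction containing 500 nM biotinylated H3K9 peptide, 20 µM SAM and 20 nM enzyme, which had been preincubated 15 min with compound.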
HP1b binding inh = inhibitors of HP1-beta chromodomain binding to methylated histone tails. P83916. AlphaScreen HP1-beta / biotin-H3K9me3 peptide binding. Potency, µM (highest dose often 114 µM), for the others: at the top dose activity change, negative = inhibition, most hits filed as inhibitors. 0.56% of 390,000 active. AID 540317; note: nearly all actives have a fitted effect of over 70% in size
Target sequence (P83916 whole entry, looked up): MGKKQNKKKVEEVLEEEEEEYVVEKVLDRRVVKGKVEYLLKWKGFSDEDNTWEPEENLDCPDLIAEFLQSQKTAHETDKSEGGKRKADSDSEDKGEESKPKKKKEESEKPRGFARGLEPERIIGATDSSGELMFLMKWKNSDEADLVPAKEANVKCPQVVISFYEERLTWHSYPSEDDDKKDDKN
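HP1-beta protein (50 nM final) preincubated 30 min at room temperature with biotinylated H3(1-18)K9me3 peptide (50 nM) in PBS pH 7.4, 0.01% Tween-20, then compound added for 30 min. AlphaScreen streptavidin donor/nickel chelate acceptor beads (10 ug/mL final), 30 min dark, luminescence read.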
Sfp inh = blocks B. subtilis Sfp PPTase activity. Q9F4F7. Biochemical Sfp PPTase activity, qHTS. Potency, µM, for the others: largest response in the series, negative = inhibition, actives largely listed as inhibitors. 3.5% of 310,000 active;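 note: the enzyme is Sfp with the accession as filed and its product quenches rhodamine fluorescence; 0% = enzyme reaction without inhibitor and -100% = no enzyme wells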
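Compounds were incubated with enzyme (final 15 nM) for 15 min at room temperature before substrate addition started the reaction. Fluorescence at 525 nm excitation, 598 nm emission was recorded immediately and after 30 minutes.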
An asterisk follows results filed as active; u = inconclusive; x = not tested or not shown; [ ] = another dose, or the depositor's remark. Only some compounds are listed: those with a hit (about 12% of all), similar ones and a draw of the others. Calls come from the whole dose curve; as a rule, active = well fitted curve in the direction sought with a large enough effect; inconclusive = small, poorly fitted or top-dose-only effect, or another doubt; inactive = no such curve, though single readings can be large; an effect the other way counts as inactive or inconclusive. Potency is the fitted concentration of half-maximal effect.

SMILES	BAZ2B block	L3MBTL1 inh	JMJD2A Tudor	G9a inh	HP1b binding inh	Sfp inh
CC1CCc2c(c3ccccc3n2C(=O)CCl)C1 (stereo unspecified)	79.4µM*	-0.7%[2.29 µM]	u	19.4%[0.501 µM]	26.0%	-9.1%
COc1ccccc1NC(=O)CSC1=Nc2ccccc2C2=NC(Cc3ccccc3)C(=O)N12 (stereo unspecified)	11.2%	x	-31.8%	25.5%[59 µM]	46.0%	x
O=[N+]([O-])c1ccc2c(c1)C(=Nc1ccccc1)c1ccccc1-2	x	x	31.6µM*	x	u	x
Clc1ccc(CN2CCC(c3ccccc3)CC2)cc1	-0.1%	x	-2.8%	12.5%	26.9%	15.3%
COc1ccc(C2NC(=O)NC(O)(C(F)(F)F)C2C(=O)c2ccccc2)cc1OC (stereo unspecified)	2.1%	x	-19.7%	7.3%	29.1%	33.3%
CC(C)(C)NC(=S)Nc1ccc(Nc2ccccc2)cc1	28.2µM*	u	31.6µM*	11.2µM*	-38.8%	u
COc1ccc([C@H]2/C=C\CN(C(=O)C3CC3)[C@@H](C)C(=O)N2Cc2ccc(F)cc2)cc1	x	x	-6.9%	x	39.1%	x
CC(C)C[C@H](NC(=O)c1nc[nH]c1C(=O)NC1CCNCC1)C(=O)OC(C)(C)C	79.4µM*	-3.6%	u	u	20.9%	x
O=c1[nH]c(=O)n([C@@H]2C[C@H](O)[C@H](CO)O2)cc1I	x	x	x	18.4%[21.5 µM]	x	15.3%
CCNC(=S)N/N=C/c1cn(Cc2ccc(F)cc2)c2ccccc12	u	-11.3%	u	8.3%[59 µM]	-11.0%	-0.8%
Cc1cccc(Nc2nc3ccccc3n3c(N)nnc23)c1	-8.4%	x	-12.7%	-39.4%[59 µM]	25.8%	x
COc1ccc(C(=O)NC(=S)N(C)Cc2ccccc2)cc1Br	-4.1%	0.7%	-20.8%	x	24.4%	12.1%
Cc1cc(C)c(S(=O)(=O)N2CCCOC2CNC(=O)C(=O)NCCCn2ccnc2)c(C)c1 (stereo unspecified)	u	-6.7%	0.7%	5.4%[59 µM]	19.6%	7.1%
Cc1conc1NC(c1cccs1)c1ccc2cccnc2c1O (stereo unspecified)	25.1µM*	u	x	28.0%[2.33 µM]	x	50.1µM*
CCOC(=O)C1(CCOc2ccccc2)CCN(Cc2ccc(O)c(OCC)c2)CC1	0.3%	-2.0%	u	79.4µM*	12.8%	10.1%
CN(C(=O)c1cc(-c2ccccc2O)on1)c1ccccc1	-17.0%	x	-33.4%	-6.6%[59 µM]	8.5%	x
CCOC(=O)c1c(C)[nH]c(C(=O)N2CCN(c3ccc(OC)cc3)CC2)c1C	39.8µM*	-23.3%	u	44.7µM*	-22.2%	-2.8%
O=C(c1ccc(C(=O)N2CCN(c3ccccc3F)CC2)nc1)N1CCN(c2ccccc2F)CC1	-15.9%	5.2%	79.4µM*	u	9.8%	-1.3%
Cc1cccc2cc(C(c3nnnn3CC3CCCO3)N3CCc4ccccc4C3)c(=O)[nH]c12 (stereo unspecified)	-2.9%	-3.3%	-35.8%	3.16µM*	18.1%	20µM*
Cc1ccc2[nH]c3c(=O)n(Cc4ccncc4)cnc3c2c1	50.1µM*	x	-10.5%	-4.8%	32.4%	7.3%
COc1cc(/C=C/C(=O)OCc2csc(CC(=O)Nc3ccc(C)cc3)n2)ccc1OCC#N	8.0%	1.1%	-20.9%	10µM*	27.2%	x
COC(=O)[C@@H]1CC[C@H](C)[C@@H](c2ccc(C)cc2)N1C(=O)c1ccc(/C=N\O[C@@H](C)c2cc(-c3c(C)cc(C)cc3C)no2)cc1	x	x	x	x	x	-14.5%
O=C(NCc1cccc(F)c1)c1ccc2nc(CCc3ccccc3)oc2c1	-2.5%	x	-13.1%	11.6%[59 µM]	28.8%[57 µM]	x
C[C@H](N)c1nnc(SCc2c(Cl)cccc2Cl)o1	u	x	-4.2%	u	22.1%	u
COc1ccc(N2Cc3cccc(C(=O)Nc4ccc(Cl)cc4)c3C2=O)cc1	u	x	-34.7%	-33.5%[59 µM]	9.7%	x
COc1ccc2c(c1)c1ncnc(N3CCN(Cc4ccc5c(c4)OCO5)CC3)c1n2C	0.3%	2.5%	x	-43.0%[59 µM]	x	-1.7%
Cc1ccccc1CN1C(=O)CS/C1=N/N=C/c1ccco1	u	x	-21.6%	39.8µM*	-0.1%	44.7µM*
